Legend:
Assay in all cases: PBM binding z-score (relative to random genomic background probes); higher = stronger binding; sequences stand for … in GC…GCGATTGACAGCGTAGAATGAAGG
[1] = test system: FXR:RXRa (NR concentration 270 nM, RXRa partner concentration 90 nM)
How it was run: (§1)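 Custom Agilent 4×180K protein-binding microarrays carried double-stranded probes, each with a 34-nt variable region. These regions held direct-repeat seeds, single-nucleotide variants, half-site ablations and random human genomic background sequences. Ligand-free nuclear receptor dimers were incubated on the arrays for 1 h, antibodies against each partner (one per run) detected binding, and scanned fluorescence was regression-normalized. Binding z-scores take the random background probes as reference.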

[2] = test system: LXRa:RXRa (NR concentration 270 nM, RXRa partner concentration 90 nM)
How it was run: as §1

[3] = test system: LXRa homodimer (NR concentration 270 nM)
How it was run: as §1

[4] = test system: LXRb:RXRa (NR concentration 270 nM, RXRa partner concentration 90 nM)
How it was run: as §1

[5] = test system: LXRb homodimer (NR concentration 270 nM)
How it was run: as §1

[6] = test system: PPARa:RXRa (NR concentration 270 nM, RXRa partner concentration 90 nM)
How it was run: as §1

[7] = test system: PPARg:RXRa (NR concentration 180 nM, RXRa partner concentration 90 nM)
How it was run: as §1

[8] = test system: PPARg:RXRa 270nM:90nM, anti-RXR (NR concentration 270 nM, RXRa partner concentration 90 nM)
How it was run: as §1

[9] = test system: PPARg:RXRa 30nM:10nM, anti-RXR (NR concentration 30 nM, RXRa partner concentration 10 nM)
How it was run: as §1

[10] = test system: PPARg:RXRa 90nM:30nM, anti-RXR (NR concentration 90 nM, RXRa partner concentration 30 nM)
How it was run: as §1

[11] = test system: PPARg:RXRa DBDmut IVT, anti-RXR (DBD mutation: RXRa K156A/R161A, NR concentration 270 nM, RXRa partner concentration 90 nM)
How it was run: as §1

[12] = test system: PPARg:RXRa IVT, anti-PPARg (NR concentration 270 nM, RXRa partner concentration 90 nM)
How it was run: as §1

[13] = test system: PPARg DBDmut:RXRa IVT, anti-PPARg (DBD mutation: PPARg1 K132A/R137A, NR concentration 270 nM, RXRa partner concentration 90 nM)
How it was run: as §1

[14] = test system: PPARg DBDmut IVT, anti-PPARg (DBD mutation: PPARg1 K132A/R137A, NR concentration 270 nM)
How it was run: as §1

[15] = test system: PPARg homodimer (NR concentration 180 nM)
How it was run: as §1

[16] = test system: PXR:RXRa (NR concentration 270 nM, RXRa partner concentration 90 nM)
How it was run: as §1

[17] = test system: PXR homodimer (NR concentration 270 nM)
How it was run: as §1

[18] = test system: RARa:RXR (NR concentration 270 nM, RXRa partner concentration 90 nM)
How it was run: as §1

[19] = test system: RARa homodimer (NR concentration 270 nM)
How it was run: as §1

[20] = test system: RARb:RXRa (NR concentration 270 nM, RXRa partner concentration 90 nM)
How it was run: as §1

Sequence | PBM binding z-score [1] | PBM binding z-score [2] | PBM binding z-score [3] | PBM binding z-score [4] | PBM binding z-score [5] | PBM binding z-score [6] | PBM binding z-score [7] | PBM binding z-score [8] | PBM binding z-score [9] | PBM binding z-score [10] | PBM binding z-score [11] | PBM binding z-score [12] | PBM binding z-score [13] | PBM binding z-score [14] | PBM binding z-score [15] | PBM binding z-score [16] | PBM binding z-score [17] | PBM binding z-score [18] | PBM binding z-score [19] | PBM binding z-score [20]
TGTGAAAGTTCAAAGGTAACGTAAGTATCCACAC | 6.55 | 5.73 | 4.61 | 4.36 | 2.11 | 5.49 | 6.77 | 6.84 | 4.1 | 6.25 | -0.131 | 3.37 | 1.69 | 1.46 | 2.73 | 5.64 | 4.19 | 6.09 | 1.81 | 4.74
AGAAAGAGGGCACGCTGAGTTGATAGCAGAGTAG | 1.1 | 1.24 | -0.317 | 0.624 | -0.685 | 2.59 | 1.83 | 1.95 | 0.315 | 1.09 | 3.25 | 3.07 | 0.171 | -0.413 | 0.723 | 1.85 | -0.108 | 1.27 | -0.166 | 2.74
ACTCGGCGGACAAAGGTCAGAGCTACGCCAGTGA | 3.34 | 3.79 | 1.32 | 2.86 | -0.304 | 4.34 | 4.89 | 5.97 | 3.53 | 5.74 | 0.148 | 2.33 | -0.012 | -0.434 | 1.79 | 3.41 | 0.0332 | 4.18 | 0.924 | 4.22
CCGAATGGGGCAGAAAGGTTACCATACCATCCGG | 0.445 | 0.679 | 0.189 | 0.904 | -0.832 | 2.53 | 2.67 | 4.16 | 2.22 | 3.95 | 0.269 | 1 | -1.13 | -0.938 | 0.818 | 1.11 | 0.134 | 1.8 | -0.0696 | 1.89
CAACCTAGGTCAGGGCCAGTATAGGAGGAACGTT | 2.3 | 1.36 | -0.178 | 0.897 | -0.856 | 2.5 | 1.79 | 1.74 | 0.0391 | 0.938 | 2.7 | 3.26 | 0.0736 | 0.168 | 1.57 | 0.478 | -0.518 | 1.45 | 0.172 | 3.51
ATCGAAAGGTCGTGAGGTGAGTAAACAGAAAGGC | 5.42 | 3.82 | 0.314 | 3.14 | 0.648 | 5.03 | 3.9 | 4.4 | 1.22 | 2.97 | 0.111 | 2.34 | 1.06 | 0.746 | 1.39 | 2.84 | 0.0266 | 4.08 | 0.931 | 3.94
CGAACTAGGTCAAAACAGGACAGTGAAGGATGAT | 3.26 | 3.07 | 0.154 | 1.86 | 0.313 | 4.54 | 6.73 | 5.86 | 3.32 | 5.36 | 7.83 | 8.1 | 3.19 | 2.56 | 2.39 | 2.05 | -0.00978 | 2.02 | 0.444 | 3.33
